Inconclusive results are not listed. Unmarked numbers belong to inactive results. Active and inactive are the calls of the source. Calls come from the whole dose curve; as a rule, active = well fitted curve in the direction sought with a large enough effect; inconclusive = small, poorly fitted or top-dose-only effect, or another doubt; inactive = no such curve, though single readings can be large; an effect the other way counts as inactive or inconclusive. Where a SMILES comes first, the peptide text is derived from it. The star is where a group is joined. AMC = Cc1cc(=O)oc2cc(N*)ccc12; Cbz = O=C(OCc1ccccc1)*; PhAc = O=C(Cc1ccccc1)*

Test [1] can be described thus: P-glycoprotein substrates identified in KB-8-5-11 adenocarcinoma cell line, qHTS therapeutic library screen (AID 1346987). For activity change, negative = cytotoxicity: series mostly up to about 44 µM; % is set by controls: 0 for no effect and ±100 for the full control effect. Note: nearly all actives have a fitted effect of over 65% in size. The procedure, abridged: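 Luminescence from CellTiter-Glo, read 5 min after addition, quantified survival of KB-8-5-11 (P-gp-overexpressing) cells exposed to compounds for 72 h. AC50 was derived from concentration-response curves.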
(Quantitative high-throughput screening tests each substance at several concentrations.)

Test [2] relates to Zika virus NS2B-NS3 protease (unlinked complex). Nature of the test: Primary screen GU Rhodamine qHTS for Zika virus inhibitors: Unlinked NS2B-NS3 protease assay (AID 1347159). For activity change, negative = inhibition: % is set by controls: 0 for no effect and ±100 for the full control effect. Note: nearly all actives have a fitted effect of over 60% in size. Note: potency is the fitted concentration of half-maximal effect. The procedure, abridged:
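Enzyme 25 nM in Tris-HCl pH 8.0 + 0.01% Tween 20; compounds up to 114 microM, 15 min RT dark; + Rhod110 substrate 1.5 microM; read t0 and 15 min; delta fluorescence → % inhibition → 4-parameter Hill fit.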

Test [3] is described as follows: Confirmatory screen GU Rhodamine qHTS for Zika virus inhibitors qHTS (AID 1347157).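 For activity change, negative = inhibition: plate controls were no-inhibitor wells for no effect and no-enzyme wells for full effect.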 Note: nearly all actives have a fitted effect of over 70% in size. Note: potency is the fitted concentration of half-maximal effect. A digest of the protocol: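 Noncovalent NS2B hydrophilic domain/NS3 protease complex (25 nM final) in 10 mM Tris-HCl pH 8.0, 0.01% Tween 20, preincubated 15 min with compounds (up to 114 microM), then 1.5 microM Rhodamine110 substrate. Fluorescence change over 15 min fitted to 4-parameter Hill.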

Test [4] in a line: Confirmatory screen NINDS Rhodamine qHTS for Zika virus inhibitors (AID 1347161).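 For activity change, negative = inhibition: purified Zika NS2B-NS3 protease with linked NS2B cofactor domain and Rhodamine110 peptide substrate; series mostly up to about 110 µM; plate controls were no-inhibitor control for no effect and no-enzyme control for full effect.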 Note: nearly all actives have a fitted effect of over 60% in size. Note: potency is the fitted concentration of half-maximal effect. The procedure, abridged: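 Each compound, titrated, sat 15 min with 25 nM linked protease before 1.5 microM Rhodamine110 substrate went in. Fluorescence gain over the next 15 min, in pH 8.0 Tris with Tween 20, gave Hill-fitted curves.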
For test [5], the system named is Zika virus NS2B-NS3 protease (linked construct). Nature of the test: Primary screen NINDS Rhodamine qHTS for Zika virus inhibitors (AID 1347160). For activity change, negative = inhibition: % is set by controls: 0 for no effect and ±100 for the full control effect. Note: nearly all actives have a fitted effect of over 55% in size. A digest of the protocol: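 Enzyme (25 nM, linked NS2B-NS3) was preincubated 15 min with compound in 10 mM Tris-HCl pH 8.0, 0.01% Tween 20. Rhodamine110 substrate (1.5 microM) was then added and fluorescence read at start and after 15 min.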

As to `COc1cc(C2Oc3c(OC)cc(CCCO)cc3C2CO)ccc1O` (stereo not given), the Potency result in test [1] was “inactive”. The Potency in test [2] is 39.8 µM (active).
Turning to `Cc1cc(=O)oc2cc(NC(=O)[C@H](CCC(=O)O)NC(=O)[C@H](CC(C)C)NC(=O)[C@H](CC(C)C)NC(=O)OCc3ccccc3)ccc12` (Cbz-Leu-Leu-Glu-{AMC}), the Potency result in test [1] and in test [2] was “inactive” throughout.
Turning to `C=C1CCC2C(C)(C)CC(=O)CC2(C)C1CCC(C)CCO` (stereo not given), the Potency entry in test [1] is “inactive”. Besides, the Potency in test [2] was 20 µM (active).
`CC1CCC2(C)CCC3(C)C(=CCC4C5(C)CCC(O)C(C)(C(=O)O)C5CCC43C)C2C1C` (stereo not given): the Potency result in test [1] was “inactive”. Besides, the Potency in test [2] was 8.91 µM (active).
On to `O=C(O)CC/C=C\C[C@H]1CO[C@@H](c2ccccc2Cl)O[C@H]1c1ccccc1O`, for which the Potency entry in test [1] and in test [2] was “inactive” throughout. In addition, the Potency in test [3] was 31.2 µM (active); in test [4] it was 44.1 µM (active).
Take `CCOc1ccc(-c2nn3ncccc3c2-c2ccc(S(C)(=O)=O)cc2)cc1`: the Potency entry in test [1] and in test [2] was “inactive” throughout.
Regarding `Cc1ccccc1-n1nc(-c2c(-c3ccc(F)cc3)nn3c2NC[C@@H](CO)C3)ccc1=O`, the Potency entry in test [1], in test [3], in test [2] and in test [4] was “inactive” throughout.
On to `COc1cc(C(=O)OC[C@@]2(O)CO[C@@H](O[C@H]3[C@H](Oc4ccc(O)cc4)O[C@H](CO)[C@@H](O)[C@@H]3O)[C@@H]2O)cc(OC)c1O`, for which the Potency entry in test [1] and in test [2] was “inactive” each time.
Take `CSCC[C@H](NC(=O)[C@H](CO)NC(=O)[C@H](CCC(=O)O)NC(C)=O)C(=O)N[C@H](C=O)CC(=O)O` (Ac-ESMD-aldehyde): the activity change, negative = cytotoxicity in test [1] was 5.02% [at 9.29 µM]. For the same compound, the activity change, negative = inhibition in test [3] was 8.12% [at 22 µM]; in test [4] it was 12.5% [at 22.2 µM].
`Nc1nc(COC(=O)c2ccc([N+](=O)[O-])cc2)nc(Nc2ccccc2)n1`: the Potency result in test [1] and in test [2] was “inactive” in each case.
In the case of `CCCC(=O)Nc1cccc(NC(=O)c2ccccc2Br)c1`, the Potency entry in test [1] and in test [2] was “inactive” each time.
As to `C[C@]12CCC[C@](C)(C(=O)O)C1[C@@H](O)[C@@H](O)C13CC(CCC12)C(CO)(O[C@@H]1O[C@H](CO)[C@@H](O)[C@H](O)[C@H]1O)C3` (stereo not given in full), the Potency entry in test [1] and in test [2] was “inactive” in each case.
With `CCC[C@H](N[C@@H](C)C(=O)N1[C@H](C(=O)O)C[C@@H]2CCCC[C@@H]21)C(=O)O`, the Potency entry in test [1] and in test [2] was “inactive” throughout.
On to `C=CC(C)(O)CC/C=C(\C)COC1O[C@H](CO)[C@@H](O)[C@H](O)[C@H]1O` (stereo not given in full), for which, in test [1], the Potency result is “inactive”. Besides, in test [2], the Potency is 12.6 µM (active).
As for `CC[C@H]1OC(=O)[C@H](C)C(=O)[C@H](C)[C@@H](OC2O[C@H](C)C[C@H](N(C)C)[C@H]2O)[C@@H](C)C[C@@H](C)C(=O)/C=C/[C@]1(C)O` (stereo not given in full), the Potency result in test [1], in test [2] and in test [5] was “inactive” throughout.
Regarding `CC(=O)OC1CCC2(C)C(CCC3(C)C2CC=C2C4CC(C)(C)CCC4(C)CCC23C)C1(C)C(=O)O` (stereo not given), the Potency result in test [1] is “inactive”. The Potency in test [2] is 7.08 µM (active).
In the case of `CC1(C)C(=O)N2c3ccccc3C(O)(CC(C(=O)O)n3cnc4ccccc4c3=O)C2N1O` (stereo not given), the Potency entry in test [1], in test [2] and in test [5] was “inactive” in each case.
On to `CC(C)(Oc1ccc(-c2nc3cc(Cl)ccc3s2)cc1)C(=O)O`, for which the Potency result in test [1] is “inactive”. Besides, the Potency in test [2] is 35.5 µM (active).
As to `CC(/C=C/C=C(\C)C(=O)O[C@@H]1O[C@H](CO[C@@H]2O[C@H](CO)[C@@H](O)[C@H](O)[C@H]2O)[C@@H](O)[C@H](O)[C@H]1O)=C\C=C\C=C(C)\C=C\C=C(/C)C(=O)O[C@@H]1C[C@](O)(C(=O)O)C[C@@H](O)[C@H]1OC(=O)/C=C/c1ccc(O)c(O)c1`, the activity change, negative = cytotoxicity in test [1] is 3.01% [at 9.29 µM]. Besides, in test [2], the Potency is 1.78 µM (active).
Regarding `C=C1CC[C@@]2(OC1)O[C@H]1CC3[C@@H]4CC=C5C[C@H](O[C@H]6OC[C@@H](O)C(O)[C@@H]6O[C@@H]6O[C@@H](C)[C@H](O)[C@@H](O[C@@H]7O[C@H](CO)[C@@H](O)[C@H](O)[C@H]7O)[C@H]6O)C[C@@H](O)[C@]5(C)C4CC[C@]3(C)[C@H]1[C@@H]2C` (stereo not given in full), in test [1], the activity change, negative = cytotoxicity is 2.38% [at 9.29 µM]. In addition, the Potency entry in test [2] and in test [5] was “inactive” in each case.
In the case of `COc1cc(Cc2cnc(N)nc2N)c(C(C)C)cc1OC`, the Potency entry in test [1] and in test [2] was “inactive” throughout.
Take `C/C=C(\C)C1C(C)=CC2CCC(OS(=O)(=O)O)C(C)C2C1/C=C/C=C/C(=O)O` (stereo not given): the Potency result in test [1] was “inactive”. The Potency in test [2] was 8.91 µM (active).
For the compound `O=C(/C=C/c1ccccc1)O[C@@H]1[C@@H](CO)O[C@@](CO)(O[C@H]2O[C@H](CO)[C@@H](O)[C@H](O)[C@H]2O)[C@H]1O`, the Potency entry in test [1], in test [2] and in test [5] was “inactive” in each case.
Turning to `Oc1ccccc1-c1cc(-c2ccccc2F)[nH]n1`, the Potency result in test [1], in test [2] and in test [5] was “inactive” each time.
On to `C=C1CCC2[C@@](C)(C(=O)O)CCC[C@@]2(C)[C@@H]1CCc1ccoc1` (stereo not given in full), for which, in test [1], the Potency result was “inactive”. Moreover, the Potency in test [2] was 10 µM (active).
For `CCOC(=O)CNC(=O)[C@@H]1CCCN1C(=O)Cc1ccccc1` (PhAc-Pro-Gly-OEt) the same measures were “inactive” and “inactive”.
Take `O=C(NC1CCN(CC(F)(F)F)CC1)c1ccc(-c2cccc(F)c2)nc1`: the Potency entry in test [1], in test [2] and in test [5] was “inactive” throughout.
For `CC(C)C(NC(=O)c1ccc(O)cc1)C(=O)N1CCCC1C(=O)Nc1c(O)cccc1C(=O)O` (stereo not given), the Potency entry in test [1], in test [2] and in test [5] was “inactive” each time.
With `Cc1sc(C)c(C(=O)NC2(c3ccc(C(=O)O)cc3)CC2)c1Cc1ccc(C(F)(F)F)cc1`, the Potency result in test [1] is “inactive”. The Potency in test [2] is 17.8 µM (active).

(Values after PubChem BioAssay (NCATS).)
